Source: PubChem (National Center for Advancing Translational Sciences (NCATS))
An excerpt weighted towards active compounds, which were near 2.7% of everything screened.
IP6K1 inh – IP6K1 kinase inhibition | activity change, % (series mostly up to about 58 µM) | Q92551 | IP6K1 kinase, ADP-Glo luminescence, 2 h; hits give low values | AID 1645851 | 140,000 compounds, 0.81% hits; in the data active = activity change below about -25%; note: % is set by controls: 0 for no effect and ±100 for the full control effect
Target sequence (Q92551 whole entry, looked up): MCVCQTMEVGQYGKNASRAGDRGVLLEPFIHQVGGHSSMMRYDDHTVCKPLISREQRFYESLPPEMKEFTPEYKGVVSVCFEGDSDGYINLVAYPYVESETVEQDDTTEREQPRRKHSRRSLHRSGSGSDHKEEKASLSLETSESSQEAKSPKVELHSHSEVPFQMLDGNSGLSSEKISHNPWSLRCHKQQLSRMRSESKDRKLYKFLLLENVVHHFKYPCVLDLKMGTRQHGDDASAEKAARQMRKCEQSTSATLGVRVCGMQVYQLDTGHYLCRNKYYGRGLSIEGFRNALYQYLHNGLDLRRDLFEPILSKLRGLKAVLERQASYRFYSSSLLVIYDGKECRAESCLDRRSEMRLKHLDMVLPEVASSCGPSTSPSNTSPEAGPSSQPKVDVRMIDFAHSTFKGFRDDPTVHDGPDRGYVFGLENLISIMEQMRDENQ
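ADP-Glo luminescence measures ADP made by human IP6K1 during a 2 h RT reaction with ATP/IP6 (mix at 1.3 mM/130 uM); top library doses 57.5 and 19.1 uM final.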
KDM5B inh – inhibitors of human KDM5B histone demethylase; 220,000 compounds, 2.6% hits; AID 1347165; Potency, µM (doses to about 57.7 µM), hits mostly inhibitors; KDM5B demethylase, FDH-coupled NADH fluorescence (FDH is formaldehyde dehydrogenase); Q9UGL1; active = well fitted inhibition curve with a large enough effect; inconclusive = small, poorly fitted or top-dose-only effect; inactive = no such curve, though single readings can be large or run the other way; note: potency is the fitted concentration of half-maximal effect; 0% is about no effect; nearly all actives have a fitted effect of over 70% in size
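Coupled FDH/NAD⁺ fluorescence readout. KDM5BΔAP 200 nM final; compound titration, 10 min RT preincubation; substrate mix 12.5 µM H3K4me3, 25 µM 2-OG, 50 µM Fe(II), 100 µM ascorbate, 0.25 mM NAD⁺, 0.25 U/mL FDH; ΔRFU over 30 min.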
An asterisk follows results filed as active; i = inactive; ? = inconclusive; . = no result shown; [ ] = dose if it differs, or a comment.

SMILES | IP6K1 inh | KDM5B inh
O=C(Cc1n[nH]c(=O)c2ccccc12)N1CCN(c2ccccc2F)CC1 | . | i
CCCCn1c(=O)c(C(=O)NC2CCCc3ccccc32)nc2cccnc21 (configuration not stated) | 5 | .
CC1(COc2cccnc2)COc2ccc(C(=O)NCCc3ccccc3)cc2N1 (configuration not stated) | 17 | 35µM*
COCCN1Cc2nc(-c3cc(F)cc(F)c3)ccc2OCC1=O | -7 | i
O=C(CCC(=O)OCc1ccc(Br)cc1)Nc1ccc2c(c1)oc1ccccc12 | . | i
CCCc1c(C)nc2c(C)cccc2c1SCC(=O)O | . | i
COc1ccc(NC(=O)c2cc(NC(=O)C(C)C)cc3nc(C)ccc23)cc1 | 13 | i
COc1cccc(NC(=O)c2cnc3c(c2)N(Cc2ccccc2)CCC3)c1 | -7 | 32µM*
O=C(/C=C/c1ccco1)N1CCCC(C(F)(F)F)C1 (configuration not stated) | . | i
Cc1nc2ncccn2c1C(=O)N1CCC(c2nccn2CC(N)=O)CC1 | -2 | 28µM*
C#CCN(C)C(=O)CC1COc2ccc(C(=O)N3CCOCC3)cc2N1C (configuration not stated) | 6 | i
COc1ccc2c3c1C(C(N)=O)N(Cc1ccccc1)CC3=CC(C)(C)CO2 (configuration not stated) | 3 | .
Cc1cn2nc(C(=O)Nc3ccc(C(F)(F)F)cc3)cc2c(N2CCSCC2)n1 | -12 | 28µM*
CCOC(=O)Cn1c(=O)c2c(nc(-n3nc(C)cc3C)n2CC)n(C)c1=O | . | i
CCCS(=O)(=O)N[C@@H]1CN(c2ncccn2)C[C@H]1CN(C)C | 12 | 28µM*
CN1CCN(S(=O)(=O)c2ccc(N3CCN(c4cccc(Cl)c4)CC3)nc2)CC1 | . | i
Cc1ccc(-c2ccccc2CN2CCN(C(=O)c3ccccc3)CC2)cc1Cl | -8 | .
O=c1cc(-c2ccncc2)oc2c(-c3cccc(O)c3)nccc12 | -18 | ?
O=C(NCc1ccccc1)c1ccc2nnc(-c3ccoc3)n2c1 | 2 | .
CCCN(CC(=O)Nc1ccccc1C(=O)Nc1cccc(C)c1)Cc1nnc(-c2ccco2)o1 | . | i
O=C(CCCc1c[nH]c2ccccc12)NCc1ccc(F)cc1 | . | i
COCCN1CC2(CCCN(c3cc(C)c4ccccc4n3)C2)CCC1=O (configuration not stated) | -4 | 28µM*
CN(C)Cc1ccc2c(c1)c(OC(C)(C)C(=O)NC1CC1)nn2Cc1ccccc1 | 4 | 35µM*
COc1ccc(-c2nc(Cn3c(-c4cccc(Cl)c4)nc(C)c(CCO)c3=O)c(C)o2)cc1 | 3 | 28µM*
COc1ccccc1-c1cccc(C(=O)N2CCN(C(=O)c3ccccc3Cl)CC2)c1 | -6 | .
SMILES | IP6K1 inh | KDM5B inh
CC(O)C(=O)Nc1ccc(C(N)=O)cc1 (configuration not stated) | . | i
Cc1ccc(NC(=O)CCc2c(C)nn(-c3ccc(N4CCCC4)nn3)c2C)cc1 | . | i
Cc1nc(-c2ccc(S(=O)(=O)Nc3ccccc3Cl)cc2)co1 | . | i
O=C(O)CCCNC(=O)Cn1ccc2ccc(Cl)cc21 | . | i
O=C(NCCCN1CCCCC1)c1cccnc1N1CC2CC(C1)[C@H]1CCCC(=O)N1C2 (some centres not stated) | 6 | 28µM*
Oc1ccccc1-c1cc(C2=CCOCC2)c2cncn2c1 | -13 | 32µM*
CCn1cnc2c1c(=O)n(CC(=O)NC1CCS(=O)(=O)C1)c(=O)n2Cc1ccccc1 (configuration not stated) | . | i
COc1ccccc1-c1ccc(CN2CCCCC2C(=O)NC2CCCCC2)cc1 (configuration not stated) | 0 | .
COc1ccccc1OC1(C(=O)O)CCN(c2cc(C)nc(N)n2)CC1 | -9 | i
O=C(CCC1CCN(S(=O)(=O)c2ccccc2)CC1)NCc1ccccc1 | 10 | 22µM*
O=C(c1cncc(Br)c1)N1CCN(c2ccnc3ccnn23)CC1 | -12 | .
COC(=O)[C@@H]1Cc2nc[nH]c2CN1Cc1ccc([N+](=O)[O-])cc1 | 25 | 28µM*
CC(C)c1noc(-c2cccn3c(CNC(=O)Cc4c[nH]c5ccccc45)nnc23)n1 | -1 | ?
N#Cc1cccc(-c2cn3c(n2)N(C(=O)c2cccc(F)c2)CCC3)c1 | 4 | 22µM*
Cc1nc2scc(CC(=O)N3CCOCC3)n2c(=O)c1-c1cc(C)n(-c2ccc(F)cc2)n1 | -20 | ?
Cc1occc1-c1nc2ncccc2[nH]1 | 0 | 32µM*
CCN(C(=O)CCC(=O)N1CCc2nc3cc(-c4ccc(OC)cc4)[nH]n3c(=O)c2C1)c1ccccc1 | 0 | 7.1µM*
